This is part of a sample that, as a whole, favours compounds with a hit. Of some 83,000 tested, about 20% had one in any assay.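 Negative percent growth values reflect cell death: -40 means 40% of the cells present at the start died, and -100 means all died.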 Values without a mark were called inactive. Calls of active or inactive are those of the source. How the source made its calls: active means growth percent below 10; inactive means the rest.
Legend:
Assay in all cases: NCI-60 one-dose screen, 48 h (100 = growth as untreated, 0 = no growth, -100 = all killed)
Details in all cases: 10 µM unless noted
NCI-H23 lung = tested on: NCI-H23 lung
NCI-H226 lung = tested on: NCI-H226 lung
NCI-H322M lung = tested on: NCI-H322M lung
HOP-62 NSCLC = tested on: HOP-62 NSCLC
NCI-H460 lung = tested on: NCI-H460 lung
HOP-92 NSCLC = tested on: HOP-92 NSCLC
NCI-H522 lung = tested on: NCI-H522 lung
A549/ATCC NSCLC = tested on: A549/ATCC NSCLC
786-0 renal = tested on: 786-0 renal
COLO 205 colon = tested on: COLO 205 colon

Row | Structure (SMILES) | growth (NCI-H23 lung) | growth (NCI-H226 lung) | growth (NCI-H322M lung) | growth (HOP-62 NSCLC) | growth (NCI-H460 lung) | growth (HOP-92 NSCLC) | growth (NCI-H522 lung) | growth (A549/ATCC NSCLC) | growth (786-0 renal) | growth (COLO 205 colon)
1 | Clc1cc(Cl)cc(Nc2ccc3cc(OCCCN4CCOCC4)ccc3n2)c1 | 37.6% | 68.5% | 59.4% | 22% | 17.5% | 27.5% | -21.1% (active) | 35.6% | -36.6% (active) | -51.3% (active)
2 | COc1ccc(/C=N\NC(=O)c2cc(-c3ccc(Br)cc3)n(-c3ccc(S(N)(=O)=O)cc3)n2)cc1 | 71.7% | 77.8% | 63.1% | 48% | 38.5% | 46.8% | 18.9% | 52.1% | 66.9% | 62.2%
3 | CC1=C([Se]CC(OC(=O)CC[Se]c2ccccc2)C(=O)NCCCCCC(=O)OCc2ccccc2)C(=O)c2ccccc2C1=O (stereo not given) | 10% | 46% | 2.53% (active) | -15.1% (active) | 21.6% | -5.98% (active) | 52.7% | 11.9% | 58.2% | 105%
4 | Cc1cc(Cl)ccc1Nc1nc(C(F)(F)F)ccc1C(=O)N/N=C/c1ccc(N(C)C)cc1 | 30.5% | 51.1% | 25.7% | 24% | 20.3% | 18.7% | 7.24% (active) | 18.2% | 16.8% | 14.9%
5 | O=C(NCCNc1cc(-c2cn(-c3ccccc3)nc2-c2cccc(O)c2)ccn1)Nc1ccccc1 | 69.4% | 70.6% | 95.3% | 63.7% | 86.2% | 54.5% | 70.8% | 52.5% | 71.4% | 81.2%
6 | CC1=C([Se]CC(OC(=O)[C@@H](CO)NC(=O)OC(C)(C)C)C(=O)NC(C)(C)C)C(=O)c2ccccc2C1=O (stereo not given in full) | -74.5% (active) | -98.5% (active) | -73.1% (active) | -60.1% (active) | -61.7% (active) | -68.8% (active) | -92.8% (active) | -11.5% (active) | -100% (active) | -100% (active)
7 | Cn1c(-c2c(N)n(Cc3ccc(C(F)(F)F)cc3)c3nc(C#N)c(C#N)nc23)nc2ccccc21 | 1.21% (active) | -1.51% (active) | -4.98% (active) | 21.3% | 4.01% (active) | -48% (active) | -3.31% (active) | 12% | 3.33% (active) | -89.7% (active)
8 | O=C(c1ccccc1)c1c(/C=C/c2ccccc2)nc2ccccc2c1/C=C/c1ccc(Br)cc1 | 94.5% | 95.1% | 96.7% | 101% | 106% | 98.3% | 88.2% | 98.1% | 99.7% | 114%
9 | COc1cc(/C=C/C(=O)c2ccc(Nc3nc(Nc4ccc(F)cc4)nc(Nc4ccc(Cl)cc4)n3)cc2)cc(OC)c1OC | 26.3% | 61.1% | 99.6% | 82.1% | 55.1% | 38% | 62.2% | 53.1% | 66.4% | 78.5%
10 | CCn1c(C)nc2cc(C(N)=O)ccc21 | 94.3% | 89.9% | 86.8% | 89.3% | 101% | 90.7% | 90.7% | 104% | 96.3% | 120%
11 | COc1cccc(-c2nc3sccn3c2/C=C/C(=O)c2ccc(C(F)(F)F)cc2)c1 | 95% | 88.6% | 87.5% | 100% | 83.7% | 66.4% | 55.6% | 85.1% | 82.1% | 102%
12 | N#CCN1C(=O)C2C3=C(CCCC3)SC2N=C1CN1CCCC1 (stereo not given) | 97.9% | 87.5% | 91.2% | 89.6% | 117% | -1.97% (active) | 92.5% | 93.1% | 92% | 122%
13 | COc1cc(/C=N/Nc2ncc(-c3cc4cc5c(cc4o3)OCO5)s2)cc(OC)c1OC | 53% | 76.9% | 103% | 81% | 56.7% | 85.3% | 40% | 37.6% | 84.5% | 46.4%
14 | O=C(c1ccccc1)c1c(/C=C/c2ccc(Cl)cc2)nc2ccccc2c1/C=C/c1cccs1 | 102% | 92.4% | 89.4% | 106% | 107% | 87.3% | 88.6% | 92.9% | 94.9% | 103%
15 | NS(=O)(=O)c1cnccc1Sc1ccncc1S(N)(=O)=O | 96.5% | 95.2% | 124% | 91.7% | 108% | 92.1% | 115% | 109% | 100% | 98.8%
16 | CC/C=C1/C(=O)C=C[C@@H]1C/C=C\CCCC(=O)O | 85.5% | 93.3% | 113% | 80.4% | 97.1% | 121% | 24% | 87.9% | 102% | 108%
17 | COc1cccc(-c2nn(-c3ccccc3)cc2-c2ccnc(NCCNC(=O)Nc3cccc(C(F)(F)F)c3)c2)c1 | 35.8% | 61% | 35.8% | 9.97% (active) | 7.98% (active) | 0.983% (active) | -17.9% (active) | 7.06% (active) | 22.7% | -13.3% (active)
18 | COc1ccc(-c2cc(-c3ccc(Nc4nc(Nc5ccc(Cl)cc5)nc(Nc5ccc(Cl)cc5)n4)cc3)nc(N)c2C#N)cc1 | 30% | 9.85% (active) | 113% | 86.8% | 57.6% | -53.8% (active) | 83.4% | 37% | 41.6% | 5.26% (active)
19 | O=C(CSc1nccc(Nc2ccc(S(=O)(=O)Nc3nccs3)cc2)n1)c1ccc(F)cc1 | 97.6% | 102% | 106% | 106% | 106% | 106% | 88.6% | 104% | 103% | 108%
20 | O=C(O)C1CCC(=O)N1C(=O)OCc1ccccc1 (stereo not given) | 93.7% | 94.1% | 94% | 94.2% | 106% | 98.7% | 92.8% | 96.7% | 93% | 124%
21 | COC(=O)[C@]12CC[C@@H](C)[C@H](C)[C@@H]1C1=CC[C@@H]3[C@@]4(C)C(C=O)=C[C@@](C)(COS(C)(=O)=O)[C@@H]4C(=O)C[C@@]3(C)[C@]1(C)CC2 | 35.3% | 67.2% | 89.2% | 41.7% | 42.4% | 39.8% | 22.2% | 27.6% | 40.7% | 32.1%
22 | Cn1cc(-c2csc(-c3ccccc3)n2)c2cccnc21 | -54.3% [100 µM] (active) | -11.7% [100 µM] (active) | -23.6% [100 µM] (active) | -74.3% [100 µM] (active) | -56.2% [100 µM] (active) | -53% [100 µM] (active) | -24.3% [100 µM] (active) | -12.8% [100 µM] (active) | -77.4% [100 µM] (active) | -67.2% [100 µM] (active)
23 | COc1ccc2oc3c(C)c4c(c(C)c3c2c1)C(=O)N(Cc1ccccc1)C4=O | 93.3% | 90.1% | 92.4% | 88.9% | 69.4% | 85.5% | 87.5% | 83.9% | 114% | 84.7%
24 | COC(=O)c1ccc(CSc2nnc(-c3c(C)nc4ccc(C)cn34)o2)cc1 | 85.9% | 95.2% | 98.2% | 89.6% | 109% | 92% | 83.5% | 103% | 91.8% | 117%
25 | Fc1ccc(CNc2c3ccccc3nc3ccccc23)cc1F | 35.2% | 47.6% | 39% | 51.3% | 14.6% | -8.56% (active) | 37% | 29.1% | 31.4% | 16.1%
26 | CCCCCS(=O)(=O)Nc1ccc(C(=O)O)cc1 | 102% | 98.9% | 97.3% | 98.2% | 104% | 105% | 75.4% | 87.4% | 102% | 104%
27 | O=c1c2c3c(sc2n2c(-c4cc(-c5ccccc5)nn4-c4ccccc4)nnc2n1Cc1ccccc1)CCCC3 | 105% | 99% | 112% | 95% | 106% | 53.2% | 45.9% | 101% | 95.9% | 86%

— PubChem BioAssay (NCI)
